# Screen size: about 320,000 compounds; about 22,000 (6.9%) were called active. Roughly 27% stayed inconclusive and do not appear here. The sample holds actives, similar compounds and a random draw of the others, so the mix is not that of the screen. Values without a mark were called inactive. Calls come from the whole dose curve; as a rule, active = well fitted inhibition curve with a large enough effect; inconclusive = small, poorly fitted or top-dose-only effect, or another doubt; inactive = no such curve, though single readings can be large or run the other way. Where a SMILES comes first, the peptide text is derived from it. [ ]: non-standard residue; d: D form. The star is where a group is joined. PhAc = O=C(Cc1ccccc1)*
# Experiment: Primary qHTS for delayed death inhibitors of the malarial parasite plastid, 96 hour incubation
# Settings: P. falciparum luciferase reporter growth; series mostly up to 28.7 µM; activity change, negative = inhibition: at the top concentration
# Summary of the method: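 96 h incubation, 37 C, 5% CO2, of luciferase-reporter P. falciparum-infected RBCs (2% hematocrit, 0.05% parasitemia final) with test compounds; endpoint luminescence.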
# % is set by controls: 0 for no effect and ±100 for the full control effect; potency is the fitted concentration of half-maximal effect.
SMILES,"activity change, negative = inhibition [%]",Potency
CCOc1ccc(C(=O)NC2CCN(C(=O)Nc3ccccc3OC)CC2)cc1,-12.6,
CCOc1cc(N2CCOCC2)c(OCC)cc1NC(=O)COc1cccc(Cl)c1,-4.08,
COc1ccc(CCNC(=O)CCc2cn(C)c3ccccc23)c(OC)c1,23.6,
Cc1ccc(NC(=O)Nc2ccccc2)c(Br)c1,,7.38 µM (active)
Cc1cc(NC(=O)CSc2nnnn2-c2ccc(F)cc2)no1,11.3,
Cc1ccccc1C(=O)N1CCC(C(=O)Oc2ccc(C#N)cc2)CC1,83.9,
C[C@H](NC(=O)c1ccccc1)C(=O)OCC(=O)c1c[nH]c2ccccc12,22.5,
CC(=O)Nc1nc2ccccc2n1Cc1ccc(C)cc1,67.4,
CCN(C(=O)CSc1nc(N)cc(=O)[nH]1)C1CCS(=O)(=O)C1 (stereo not drawn),18.9,
CCN1C(=O)/C(=C\N2CCN(c3cccc(Cl)c3)CC2)SC1=S,51.9,
O=C1[C@H]2[C@@H](c3ccc(F)cc3)N3C(=O)N(c4ccc(C(F)(F)F)cc4)C(=O)[C@@]3(Cc3ccccc3)[C@H]2C(=O)N1C1CCCCC1,,5.22 µM (active)
COc1cccc(CNS(=O)(=O)c2cc3c(cc2C)n(C)c(=O)c(=O)n3C)c1,16.5,
Cc1cc(C)n2nc(C(=O)OC(C)C(=O)c3cc(C)c(C)cc3C)nc2n1 (stereo not drawn),46.2,
O=C(C1CCC1)N1CCN(S(=O)(=O)c2ccc([N+](=O)[O-])cc2)CC1,,10.4 µM (active)
C[C@@H](NC(=O)[C@@H]1Cc2ccccc2CN1)C(=O)NC1CCCC1,-9.37,
CCOC(=O)C1=C(C)N=c2s/c(=C\C(=O)OC)c(=O)n2C1c1ccc(OC)cc1 (stereo not drawn),-23.7,
O=C(CCc1nnc2ccc(NCCCN3CCCC3=O)nn12)NCc1ccccc1Cl,-20.1,
O=[N+]([O-])c1ccc2nc(-c3ccccn3)[nH]c2c1,-13.9,
Cc1ccc2[nH]c(C)c(CCNC(=O)NC3CCCCC3)c2c1,,1.47 µM (active)
O=C(CS(=O)(=O)c1cn(Cc2ccc(Cl)cc2)c2ccccc12)N1CCOCC1,,8.28 µM (active)
CC(C)OC(=O)c1sc2nc3c(cc2c1N)C(=O)CCC3,,5.22 µM (active)
CN(C)S(=O)(=O)c1ccc(C(=O)NCC(C)(C)N2CCOCC2)cc1,-13.6,
Cc1ccc(C(=O)NCC(=O)OCC(=O)NC2CCCCCCC2)cc1,30.3,
CC(C)CCN1CCN(Cc2ccc(C(F)(F)F)cc2)CC1CCO (stereo not drawn),-3.68,

SMILES,"activity change, negative = inhibition [%]",Potency
CSc1cc(C)[nH]c(=O)n1,0,
CCc1ccc[n+](-c2nc([O-])sc2C=O)c1,3.32,
CC(=O)c1ccc2c(ccc3ccccc32)c1,55.4,
Cc1cc(-c2csc(N)n2)c(C)n1Cc1ccccc1,-16.6,
CCCc1cc(=O)oc2c(C)c(OCC(=O)Nc3ccccn3)ccc12,-40.6,
Cc1ccc(C)c(S(=O)(=O)Nc2cc(C)on2)c1,36.9,
CSC1=NC2(C)CCCCC2C12C=CC(=O)C=C2 (stereo not drawn),,13.1 µM (active)
CC(=O)NCC(=O)NC1CCCc2c1cnn2-c1ccccc1F (stereo not drawn),-6.37,
CCn1cc(C(=O)N[C@@H](C)C(=O)NCCO)c(=O)c2cc3c(cc21)OCO3,39.3,
CCOC(=O)Cn1c(=O)n(Cc2ccc(OC)cc2)c(=O)c2cccnc21,28.9,
COc1ccccc1-n1c(SCC(=O)O)nc2sc3c(c2c1=O)CCC3,-1.23,
CN(C)c1ccc(CNC(=O)CN2C(=O)COc3ccc(S(=O)(=O)N4CCCC4)cc32)cc1,12.7,
CC(C)c1ccc(OCC(O)CN2CCN(c3ccccn3)CC2)cc1 (stereo not drawn),399,
O=C(NC(Cc1ccc(O)cc1)C(=O)O)/C(=C/c1ccccc1)NC(=O)c1ccccc1 (stereo not drawn),,11.7 µM (active)
COc1cccc(C(=O)Nc2ccc(N3CCN(C(=O)c4ccco4)CC3)cc2)c1,15.5,
CC(C)C[C@@H](NC(=O)[C@H]1CCCN1C(=O)Cc1ccccc1)C(N)=O (PhAc-[dP]-[dL]-NH2),6.07,
O=C(Nc1ccc(S(=O)(=O)Nc2nccs2)cc1)c1cc(=O)[nH]c2ccccc12,16.1,
N#CCCN1CCN(S(=O)(=O)c2ccc(S(=O)(=O)NC3CCCCC3)cc2)CC1,,8.28 µM (active)
O=C1NNC(c2ccccc2)=N/C1=C\c1ccc(Cl)cc1,,8.28 µM (active)
O=C(CCl)Nc1cccc(CP(=O)(c2ccccc2)c2ccccc2)c1,,6.57 µM (active)
Cc1ccc(C(=O)NC2CCN(C(=O)Nc3ccc(F)cc3)CC2)cc1,35.4,
C=CCSc1nc2c(c(=O)[nH]c(=O)n2C)n1Cc1ccccc1,22.8,
CC(=O)N(C)c1ccc(NC(=O)C(F)(F)F)cc1,-17.5,
COc1ccc(C(=O)NC2CCN(C(=S)NCCc3ccccc3)CC2)cc1,29,

SMILES,"activity change, negative = inhibition [%]",Potency
CC(=O)Nc1ccc(NC(=O)CC2CCCC2)cc1,58.4,
CCCCOc1ccc(NC(=O)[C@@H]2CCCN2C(=O)C2CCN(S(=O)(=O)c3ccc(C)cc3)CC2)cc1,,11.7 µM (active)
CCOC(=O)C(C)n1cnc2scc(-c3ccc(C)c(C)c3)c2c1=O (stereo not drawn),-3.94,
CCCc1nn(C)c2c(=O)[nH]c(-c3cc(S(N)(=O)=O)ccc3OCC)nc12,-15.6,
O=c1c(-c2ccccc2)coc2c(CN3CCOCC3)c(O)ccc12,17.4,
CC(=O)Cn1cnc2c(cnn2-c2ccccc2)c1=O,2.1,
COc1ccc(C(=O)N[C@H](C(=O)NCc2ccccc2)C(C)C)cc1,13.7,
CCOC(=O)c1cc(NC(=O)SCC(=O)O)c(C)nc1C,,7.38 µM (active)
CC(C)OCCCNC(=O)c1cc(Sc2ccc(F)cc2)nc2ccccc12,,3.29 µM (active)
COC(=O)[C@@H](Cc1ccccc1)NC(=O)NCCc1ccccc1,25.5,
O=C(O)c1ccc(F)c(S(=O)(=O)Nc2ccccc2)c1,24.9,
Cc1ccc(C(=O)Nc2nc(N)n(-c3ccccc3)n2)cc1,40.9,
Cc1nc(-c2ccc([N+](=O)[O-])cc2)c(-c2ccccc2)o1,35.4,
CN(CC(=O)Nc1ccc(F)cc1)CC(=O)Nc1ccc(Cl)c(S(=O)(=O)N2CCOCC2)c1,-1.1,
COc1ccc(NS(=O)(=O)c2ccc(N3CCOCC3)c(NC(=O)c3ccccc3Br)c2)cc1,,9.28 µM (active)
CSc1nnc(C2CCCN(CC(=O)Nc3ccccc3N3CCOCC3)C2)n1C(C)C (stereo not drawn),-0.457,
O=C(Cn1nnc(-c2ccccc2)n1)NC(=O)NC1CCCC1,16.9,
COC(=O)C1CCN(C(=O)NC2CC(=O)N(c3ccc4c(c3)OCCO4)C2)CC1 (stereo not drawn),15.2,
O=C(Cc1cccc2ccccc12)Nc1ccc2oc(-c3ccccc3)nc2c1,-21.5,
S=C(NCC1COc2ccccc2O1)Nc1ccc(Br)cc1 (stereo not drawn),-2.67,
O=C(NC1(C(F)(F)F)NC(=O)N(C2CCCCC2)C1=O)c1ccco1 (stereo not drawn),12.9,
O=S(=O)(NC1CC2CCC1C2)c1ccc(Cl)cc1 (stereo not drawn),-11.6,
O=C(c1ccc(Cl)cc1)N1N=C(c2ccccn2)CC1(O)C(F)(F)F (stereo not drawn),,6.57 µM (active)
CCN(CC)CCn1c2c(c(SCC(=O)Nc3ccc(C(C)C)cc3)nc1=O)CCC2,,4.15 µM (active)

SMILES,"activity change, negative = inhibition [%]",Potency
Cc1ccc(C(=O)Oc2ccc(C(=S)N3CCOCC3)cc2)cc1,-3.89,
Cc1nc2ccccc2n1CC(O)c1ccccc1 (stereo not drawn),2.16,
CCN1CCN(Cc2nc3c(c(=O)n(C)c(=O)n3C)n2CC(=O)c2ccccc2)CC1,-12,
NC(=O)CCN1CCN(S(=O)(=O)/C=C/c2ccccc2)CC1,12.9,
CCCCNc1nc2c(c(=O)[nH]c(=O)n2C)n1CCOc1ccccc1,-22.4,
CCCOc1ccc(Cc2c(O)nc(N)[nH]c2=O)cc1C,-17.1,
CCC1CCCCN1C(=O)CSc1nc2c(c(=O)n1C)SC(C)C2 (stereo not drawn),,1.47 µM (active)
CC1=C(C(N)=O)C(c2ccc(Br)cc2)n2ncnc2N1 (stereo not drawn),9.45,
COc1ccc(CNC(=O)C(=O)N2CCC3(CC2)OCCN3S(=O)(=O)c2ccc(C)cc2)cc1,4.09,
CC(O)c1nc2c(c(=O)n(C)c(=O)n2C)n1C (stereo not drawn),101,
O=C(O)c1ccc(N/N=C/c2cn(-c3ccccc3)nc2-c2cccs2)cc1,,0.465 µM (active)
Cc1cc(/C=C2/SC(=O)N(CC(=O)N3CCCC3)C2=O)c(C)n1C,0.761,
N#CC1(NC(=O)COC(=O)Cc2n[nH]c(=O)c3ccccc23)CCCCC1,24.1,
CN(C)N(C)C(=O)C(O)(c1ccccc1)c1ccccc1,-3.89,
CC(C)(C)n1nnnc1C(c1ccccc1F)N1CCN(C(=O)c2ccco2)CC1 (stereo not drawn),-20.3,
Cc1ccc(S(=O)(=O)N2CCCCC2)cc1C(=O)N(C)CC(=O)Nc1cccc(F)c1,-27.7,
COC(=O)c1ccccc1N=Nc1c(C)[nH][nH]c1=O,-0.0243,
Cc1ccc(NC(=S)N2CCCC(c3ccccc3)=N2)cc1,12.4,
Cc1ccc(NS(=O)(=O)c2ccc(C(=O)NCCCN3CCOCC3)cc2)cc1,3.25,
O=C(NCc1csc(-c2cccs2)n1)C1CC1,88.8,
COc1ccccc1CN1CCN(Cc2cc(OC)c(OC)cc2OC)CC1,-11.7,
